According to the supplement of paper PMC10849652:
Of roughly 7,900 targets only a part is listed; those with a hit were picked by preference. About 0.6% of all pairs of compound and target were hits.

Experiments:
Assay in all cases: log2 fold change, soluble protein after heating vs DMSO (PISA); higher = thermal stabilisation; K562 cells, 10 uM, 30 min; active = over 0.2 and 3.5 SD of the protein, either way, in both replicates (recomputed)
[1] = compound: C1=CC=C(C=C1)[C@H](COC2=CC3=C(C=C2)NC(=O)N3)NC(=O)C4=CC=CN(C4=O)CC5=CC(=C(C=C5)F)F
Outline: (§1)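 Soluble protein was defined as the supernatant after 21,000xg for 90 min. It came from K562 cells at 2×10^6 cells/mL given 10 μM compound for 30 min, heated in aliquots for 3 min across 48°C-58°C, pooled, and extracted in PBS with 0.5% NP-40 at 4°C, and was quantified by TMTpro 16plex LC-MS/MS with equalised channel sums. Thermal stability against control samples, from duplicates, is reported as log2 fold change.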

[2] = compound: CC1=C(SC2=C1C(=N[C@H](C3=NN=C(N32)C)CC(=O)N)C4=CC=C(C=C4)Cl)C
Outline: as §1

[3] = compound: CC1=C2C(=CC=C1)N=C(N(C2=O)C3=CC=CC=C3C)CN4C=NC5=C(N=CN=C54)N
Outline: as §1

[4] = compound: Cc1sc2c(c1C)C(c1ccc(Cl)cc1)=N[C@@H](CC(=O)OC(C)(C)C)c1nnc(C)n1-2
Outline: as §1

[5] = compound: c1ccc([C@@H]2C[C@H]2NC2CCNCC2)cc1
Outline: as §1

Measured: log2 fold change

DNAH5 (UniProt Q8TE73)
inactive: [1] 0.074 | [2] 0.023 | [3] 0.08 | [4] 0.139 | [5] 0.062

FAM193B (UniProt Q96PV7)
inactive: [1] -0.115 | [2] 0.011 | [3] -0.103 | [4] 0.273 | [5] -0.115

CTSC (UniProt P53634)
inactive: [1] 0.018 | [2] -0.012 | [3] -0.039 | [4] -0.01 | [5] 0.056

DHX40 (UniProt Q8IX18)
inactive: [1] 0.026 | [2] 0.101 | [3] 0.072 | [4] 0.093 | [5] -0.022

DPP8 (UniProt Q6V1X1)
inactive: [1] -0.112 | [2] 0.029 | [3] 0.145 | [4] -0.033 | [5] 0.005

DHX36 (UniProt Q9H2U1)
inactive: [1] 0.037 | [2] -0.087 | [3] -0.094 | [4] 0.091 | [5] 0.015

DFFB (UniProt O76075)
inactive: [1] -0.027 | [2] 0.099 | [3] 0.048 | [4] 0.202 | [5] 0.049

EDEM2 (UniProt Q9BV94)
Sequence of UniProt Q9BV94 (Q9BV94 whole entry, looked up): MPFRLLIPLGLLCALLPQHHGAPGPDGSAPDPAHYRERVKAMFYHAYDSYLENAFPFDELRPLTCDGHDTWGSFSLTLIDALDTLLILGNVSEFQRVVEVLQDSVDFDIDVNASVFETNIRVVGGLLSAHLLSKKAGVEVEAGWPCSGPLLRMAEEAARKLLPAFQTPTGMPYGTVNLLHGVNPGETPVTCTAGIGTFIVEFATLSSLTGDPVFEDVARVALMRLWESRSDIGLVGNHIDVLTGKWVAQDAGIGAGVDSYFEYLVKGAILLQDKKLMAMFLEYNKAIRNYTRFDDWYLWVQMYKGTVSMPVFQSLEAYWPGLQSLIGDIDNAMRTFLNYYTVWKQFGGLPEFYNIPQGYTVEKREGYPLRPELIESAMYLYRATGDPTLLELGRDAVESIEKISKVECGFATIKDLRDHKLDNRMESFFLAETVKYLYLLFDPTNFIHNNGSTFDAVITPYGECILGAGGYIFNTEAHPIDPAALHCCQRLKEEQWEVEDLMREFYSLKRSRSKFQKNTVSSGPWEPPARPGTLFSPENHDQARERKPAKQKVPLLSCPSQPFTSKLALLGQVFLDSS
inactive: [1] 0.194 | [2] 0.042 | [3] 0.013 | [4] -0.046 | [5] 0.012

CTNNB1 (UniProt P35222)
inactive: [1] -0.039 | [2] 0.101 | [3] 0.312 | [4] -0.062 | [5] -0.149

ESYT1 isoform 2 (UniProt Q9BSJ8)
inactive: [1] -0.063 | [2] -0.046 | [3] 0.018 | [4] 0.008 | [5] -0.046

DHPS (UniProt M0R1T2)
inactive: [1] -0.155

FAM241A (UniProt Q8N8J7)
inactive: [1] -0.046 | [2] 0.034 | [3] 0.041 | [4] 0 | [5] 0.008

CTSA (UniProt P10619)
inactive: [1] 0.004 | [2] -0.063 | [3] -0.034 | [4] -0.018 | [5] 0.03

EVC2 (UniProt Q86UK5)
inactive: [1] -0.064 | [2] -0.044 | [3] -0.141 | [4] 0.021 | [5] 0.081

CWC27 (UniProt Q6UX04)
inactive: [1] -0.039 | [2] 0.097 | [3] 0.103 | [4] -0.03 | [5] -0.001

CUEDC2 (UniProt Q9H467)
Sequence of UniProt Q9H467 (Q9H467 whole entry, looked up): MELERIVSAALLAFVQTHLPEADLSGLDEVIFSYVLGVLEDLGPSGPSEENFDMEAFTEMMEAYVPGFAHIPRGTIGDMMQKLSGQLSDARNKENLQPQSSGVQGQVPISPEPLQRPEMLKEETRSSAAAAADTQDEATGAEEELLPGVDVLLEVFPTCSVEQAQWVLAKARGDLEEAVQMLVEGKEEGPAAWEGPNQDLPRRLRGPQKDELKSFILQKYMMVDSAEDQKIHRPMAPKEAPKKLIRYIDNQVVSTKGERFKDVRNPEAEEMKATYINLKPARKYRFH
inactive: [1] 0.036 | [2] 0.047 | [3] 0.038 | [4] 0.01 | [5] -0.022

FAM118A (UniProt Q9NWS6)
inactive: [1] -0.079 | [2] 0.05 | [3] -0.102 | [4] -0.021 | [5] 0.003

EPHX2 (UniProt E5RI53)
inactive: [1] -0.024

ERCC6 (UniProt Q03468)
inactive: [1] 0.013 | [2] -0.025 | [3] -0.018 | [4] -0.008 | [5] 0.151

EXOSC10 (UniProt Q01780)
Sequence of UniProt Q01780 (Q01780 whole entry, looked up): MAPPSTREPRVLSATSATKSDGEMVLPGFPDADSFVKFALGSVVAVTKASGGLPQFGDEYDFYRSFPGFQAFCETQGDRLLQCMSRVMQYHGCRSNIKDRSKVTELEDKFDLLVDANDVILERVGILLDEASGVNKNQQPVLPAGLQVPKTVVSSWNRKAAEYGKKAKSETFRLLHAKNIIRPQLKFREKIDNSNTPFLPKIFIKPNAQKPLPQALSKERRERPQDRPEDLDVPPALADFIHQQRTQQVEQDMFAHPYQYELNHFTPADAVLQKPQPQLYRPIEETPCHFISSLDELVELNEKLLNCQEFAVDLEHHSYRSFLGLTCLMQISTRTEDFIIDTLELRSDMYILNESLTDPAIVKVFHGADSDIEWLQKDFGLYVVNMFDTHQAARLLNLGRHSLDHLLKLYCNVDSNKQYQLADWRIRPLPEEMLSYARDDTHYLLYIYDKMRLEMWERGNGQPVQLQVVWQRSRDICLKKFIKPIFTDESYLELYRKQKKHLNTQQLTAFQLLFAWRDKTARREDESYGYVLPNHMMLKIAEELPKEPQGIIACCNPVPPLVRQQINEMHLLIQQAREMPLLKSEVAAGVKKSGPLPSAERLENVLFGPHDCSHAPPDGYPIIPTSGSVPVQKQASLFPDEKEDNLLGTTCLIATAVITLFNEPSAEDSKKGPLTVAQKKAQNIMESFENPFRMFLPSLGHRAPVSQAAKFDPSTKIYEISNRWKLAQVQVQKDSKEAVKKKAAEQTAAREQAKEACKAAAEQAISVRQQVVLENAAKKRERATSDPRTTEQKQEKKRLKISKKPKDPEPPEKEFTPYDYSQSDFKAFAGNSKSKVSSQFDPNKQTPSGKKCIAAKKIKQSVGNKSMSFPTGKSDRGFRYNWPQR
inactive: [1] 0.162 | [2] 0.184 | [3] 0.284 | [4] 0.03 | [5] -0.041

DAG1 (UniProt Q14118)
inactive: [1] -0.068 | [2] 0.074 | [3] 0.072 | [4] 0.016 | [5] 0.049

FAF2 (UniProt Q96CS3)
inactive: [1] 0.002 | [2] 0.025 | [3] 0.067 | [4] -0.012 | [5] -0.017

DDB1 isoform 2 (UniProt Q16531)
inactive: [1] 0.028

EXOC6 (UniProt Q8TAG9)
inactive: [1] -0.088 | [2] -0.006 | [3] 0.072 | [4] 0.031 | [5] -0.069

DHRS3 (UniProt O75911)
inactive: [1] 0.007 | [2] 0.068 | [3] 0.057 | [4] 0.017 | [5] -0.024

DPH5 isoform 5 (UniProt Q9H2P9)
inactive: [1] -0.025 | [2] 0.054 | [3] 0.092 | [4] -0.009 | [5] 0

FAAP100 (UniProt Q0VG06)
inactive: [1] -0.243 | [2] 0.078 | [3] 0.017 | [4] -0.073 | [5] 0.067

CTU1 (UniProt Q7Z7A3)
inactive: [1] -0.061 | [2] 0.025 | [3] 0.052 | [4] -0.006 | [5] -0.051

ERLIN2 (UniProt O94905)
Sequence of UniProt O94905 (O94905 whole entry, looked up): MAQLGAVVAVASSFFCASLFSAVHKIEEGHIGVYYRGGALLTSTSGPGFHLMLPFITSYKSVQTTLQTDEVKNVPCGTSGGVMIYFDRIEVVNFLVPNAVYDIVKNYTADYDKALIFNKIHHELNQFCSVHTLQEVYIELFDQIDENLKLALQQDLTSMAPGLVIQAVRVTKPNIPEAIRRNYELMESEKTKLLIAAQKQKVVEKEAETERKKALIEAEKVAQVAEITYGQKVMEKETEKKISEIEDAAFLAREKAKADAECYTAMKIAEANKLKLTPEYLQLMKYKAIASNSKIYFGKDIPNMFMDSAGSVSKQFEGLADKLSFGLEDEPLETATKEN
inactive: [1] -0.025 | [2] -0.048 | [3] -0.038 | [4] 0.006 | [5] -0.044

DCTN1 isoform 4 (UniProt Q14203)
Sequence of UniProt Q14203 (Q14203 whole entry, looked up): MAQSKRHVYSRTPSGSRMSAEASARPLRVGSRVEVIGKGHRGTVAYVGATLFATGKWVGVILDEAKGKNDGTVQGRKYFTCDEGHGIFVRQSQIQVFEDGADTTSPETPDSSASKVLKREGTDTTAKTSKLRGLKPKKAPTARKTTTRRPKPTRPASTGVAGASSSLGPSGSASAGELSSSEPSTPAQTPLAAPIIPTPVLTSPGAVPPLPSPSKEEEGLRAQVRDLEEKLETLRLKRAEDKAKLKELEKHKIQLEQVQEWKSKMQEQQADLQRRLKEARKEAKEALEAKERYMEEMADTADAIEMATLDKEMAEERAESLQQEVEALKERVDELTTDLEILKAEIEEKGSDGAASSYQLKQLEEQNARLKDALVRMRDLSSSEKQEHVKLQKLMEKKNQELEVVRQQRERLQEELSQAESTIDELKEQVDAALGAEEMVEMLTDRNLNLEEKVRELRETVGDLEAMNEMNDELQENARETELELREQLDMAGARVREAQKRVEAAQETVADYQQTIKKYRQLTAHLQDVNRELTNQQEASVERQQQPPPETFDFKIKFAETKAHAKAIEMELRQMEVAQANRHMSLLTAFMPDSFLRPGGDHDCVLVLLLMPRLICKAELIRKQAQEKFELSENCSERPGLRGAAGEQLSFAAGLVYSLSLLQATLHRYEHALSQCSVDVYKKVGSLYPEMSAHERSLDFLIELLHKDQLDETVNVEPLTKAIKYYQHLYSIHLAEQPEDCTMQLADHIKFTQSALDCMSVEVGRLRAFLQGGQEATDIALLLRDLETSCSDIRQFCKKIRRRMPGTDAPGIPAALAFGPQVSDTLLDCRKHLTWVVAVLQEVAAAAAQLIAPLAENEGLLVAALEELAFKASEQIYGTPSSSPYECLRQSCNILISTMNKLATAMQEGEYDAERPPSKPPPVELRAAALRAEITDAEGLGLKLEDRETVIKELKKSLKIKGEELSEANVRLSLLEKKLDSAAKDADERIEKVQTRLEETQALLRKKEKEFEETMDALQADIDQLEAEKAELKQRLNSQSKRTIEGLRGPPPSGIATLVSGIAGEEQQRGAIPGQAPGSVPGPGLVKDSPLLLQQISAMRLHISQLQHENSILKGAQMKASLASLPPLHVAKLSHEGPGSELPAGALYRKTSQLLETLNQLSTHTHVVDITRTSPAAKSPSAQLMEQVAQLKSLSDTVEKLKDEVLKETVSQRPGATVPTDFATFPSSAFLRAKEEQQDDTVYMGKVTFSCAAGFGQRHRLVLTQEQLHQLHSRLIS
inactive: [1] -0.052 | [2] -0.021 | [3] 0.096 | [4] 0.044 | [5] -0.008

EXOC8 (UniProt Q8IYI6)
inactive: [1] -0.004 | [2] 0.029 | [3] 0.03 | [4] 0.006 | [5] -0.051

EMD (UniProt P50402)
inactive: [1] 0.016 | [2] 0.022 | [3] 0.059 | [4] 0.058 | [5] 0.031

DYNC1LI2 (UniProt O43237)
inactive: [1] -0.04 | [2] -0.071 | [3] 0.035 | [4] -0.028 | [5] 0.013

ELOC (UniProt Q15369)
inactive: [1] 0.024 | [2] 0.151 | [3] 0.132 | [4] -0.066 | [5] -0.07

FADS1, A0A0A0MR51
inactive: [1] -0.051 | [2] 0.026 | [3] 0.026 | [4] -0.005 | [5] -0.038

EIF2S3 (UniProt P41091)
Sequence of UniProt P41091 (P41091 whole entry, looked up): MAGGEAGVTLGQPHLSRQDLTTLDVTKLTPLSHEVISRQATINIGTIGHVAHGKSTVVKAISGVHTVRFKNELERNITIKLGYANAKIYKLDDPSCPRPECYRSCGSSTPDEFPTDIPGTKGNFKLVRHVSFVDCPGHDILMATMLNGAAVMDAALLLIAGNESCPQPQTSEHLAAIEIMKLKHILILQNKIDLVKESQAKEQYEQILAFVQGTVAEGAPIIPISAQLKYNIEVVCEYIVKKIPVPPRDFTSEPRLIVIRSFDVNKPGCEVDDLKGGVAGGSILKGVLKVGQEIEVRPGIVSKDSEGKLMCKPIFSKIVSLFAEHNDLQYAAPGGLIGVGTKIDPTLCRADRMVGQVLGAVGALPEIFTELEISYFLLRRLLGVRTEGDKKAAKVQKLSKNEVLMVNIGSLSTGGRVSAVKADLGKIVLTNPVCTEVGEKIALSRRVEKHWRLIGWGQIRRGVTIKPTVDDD
inactive: [1] 0.008 | [2] -0.023 | [3] -0.017 | [4] 0.054 | [5] -0.002

DTYMK (UniProt P23919)
inactive: [1] -0.064 | [2] 0.082 | [3] -0.02 | [4] -0.003 | [5] -0.014

EHD2 (UniProt Q9NZN4)
Sequence of UniProt Q9NZN4 (Q9NZN4 whole entry, looked up): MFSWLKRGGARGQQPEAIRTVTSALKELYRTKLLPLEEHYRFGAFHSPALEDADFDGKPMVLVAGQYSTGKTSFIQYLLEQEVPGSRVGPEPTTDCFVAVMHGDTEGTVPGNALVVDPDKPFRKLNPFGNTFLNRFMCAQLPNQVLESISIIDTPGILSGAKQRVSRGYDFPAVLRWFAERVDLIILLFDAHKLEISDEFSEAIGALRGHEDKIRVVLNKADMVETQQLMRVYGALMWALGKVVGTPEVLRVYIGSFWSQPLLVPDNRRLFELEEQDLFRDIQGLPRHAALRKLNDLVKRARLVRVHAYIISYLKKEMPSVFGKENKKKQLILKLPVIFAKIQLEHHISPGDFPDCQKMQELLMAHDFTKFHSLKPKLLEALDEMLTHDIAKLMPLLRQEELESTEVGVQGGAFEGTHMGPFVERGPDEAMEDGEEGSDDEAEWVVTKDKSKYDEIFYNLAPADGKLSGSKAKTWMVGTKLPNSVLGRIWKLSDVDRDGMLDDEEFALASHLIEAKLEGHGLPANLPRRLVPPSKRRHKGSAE
inactive: [1] -0.018 | [2] 0.049 | [3] 0.022 | [4] -0.019 | [5] -0.049

EEF1A1 (UniProt P68104)
inactive: [1] 0.112 | [2] 0.212 | [3] -0.097 | [4] 0.125 | [5] -0.471

FADS3 (UniProt Q9Y5Q0)
inactive: [1] 0.027 | [2] 0.023 | [3] 0.026 | [4] 0.025 | [5] -0.007

DYNC1I2 isoform 5 (UniProt Q13409)
inactive: [1] 0.019 | [2] 0.021 | [3] -0.006 | [4] -0.033 | [5] -0.019

FAM160B1 (UniProt Q5W0V3)
inactive: [1] -0.005 | [2] 0.026 | [3] -0.01 | [4] -0.022 | [5] -0.041

FAM118B (UniProt Q9BPY3)
inactive: [1] -0.276 | [2] -0.01 | [3] 0.208 | [4] -0.019 | [5] -0.009

DDX4 (UniProt Q9NQI0)
inactive: [1] 0.052 | [2] -0.11 | [3] 0.213 | [4] 0.274 | [5] 0.001

DNTTIP2 (UniProt Q5QJE6)
inactive: [1] -0.068 | [2] -0.117 | [3] -0.021 | [4] 0.087 | [5] 0.132

EDC4 (UniProt Q6P2E9)
inactive: [1] 0.02 | [2] -0.004 | [3] 0.075 | [4] 0.023 | [5] 0.024

ELOVL1 (UniProt Q9BW60)
inactive: [1] -0.16 | [2] 0.145 | [3] 0.045 | [4] -0.134 | [5] -0.05

DBNL isoform 3 (UniProt Q9UJU6)
inactive: [1] -0.096 | [2] 0.002 | [3] 0.045 | [4] 0.029 | [5] 0.01

EIF2AK1 (UniProt Q9BQI3)
inactive: [1] 0.025 | [2] -0.036 | [3] -0.051 | [4] 0.025 | [5] 0.018

EGR1 (UniProt P18146)
Sequence of UniProt P18146 (P18146 whole entry, looked up): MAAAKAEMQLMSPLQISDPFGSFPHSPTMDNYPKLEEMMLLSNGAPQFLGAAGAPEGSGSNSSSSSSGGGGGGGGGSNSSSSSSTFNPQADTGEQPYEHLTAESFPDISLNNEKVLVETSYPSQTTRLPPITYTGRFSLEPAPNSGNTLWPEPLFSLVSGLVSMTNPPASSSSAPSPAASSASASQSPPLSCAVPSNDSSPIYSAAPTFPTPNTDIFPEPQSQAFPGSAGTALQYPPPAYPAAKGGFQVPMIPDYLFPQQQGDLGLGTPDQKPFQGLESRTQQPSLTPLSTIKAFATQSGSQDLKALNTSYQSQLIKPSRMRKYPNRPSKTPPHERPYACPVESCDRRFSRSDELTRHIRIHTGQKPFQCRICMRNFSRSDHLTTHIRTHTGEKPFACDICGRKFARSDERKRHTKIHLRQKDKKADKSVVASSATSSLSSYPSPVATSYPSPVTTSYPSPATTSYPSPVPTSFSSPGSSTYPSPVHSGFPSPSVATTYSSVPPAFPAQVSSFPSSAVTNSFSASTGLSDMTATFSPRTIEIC
inactive: [1] 0.034 | [2] 0.241 | [3] -0.097 | [4] 0.705 | [5] 0.07

DCTPP1 (UniProt Q9H773)
inactive: [1] 0.022 | [2] 0.029 | [3] -0.015 | [4] -0.043 | [5] 0.009

EXOC1 (UniProt Q9NV70)
inactive: [1] -0.095 | [2] 0.021 | [3] 0.121 | [4] 0.027 | [5] -0.075

EXOC2 (UniProt Q96KP1)
inactive: [1] -0.054 | [2] 0.025 | [3] 0.03 | [4] 0.033 | [5] 0.011

DNAJC24 (UniProt Q6P3W2)
inactive: [1] 0.05 | [2] 0.072 | [3] 0.025 | [4] -0.002 | [5] 0.054

DAXX (UniProt Q9UER7)
inactive: [1] 0.166 | [2] 0.178 | [3] 0.197 | [4] 0.017 | [5] -0.101
